The source of these data is PubChem BioAssay (NCATS).

Test in all cases: Cytotoxic Profiling of Annotated Libraries Using Quantitative High-Throughput Screening (AID 1296008); also: nearly all actives have a fitted effect of over 60% in size
What all share (details): Five cell lines viability, CellTiter-Glo ATP luminescence, 48-72 h; max response: stronger effect = lower value
For orientation: In ATP-based viability assays light output follows the ATP content of the culture.

One assay has as its system CRL-7250. The method in brief:
(§1)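 Compounds were pin-transferred onto cells and incubated 48 or 72 hr at 37 degree Celsius, 95% humidity. CellTiter-Glo was added, plates sat 10 min at room temperature, then ATP-coupled luminescence was imaged as the viability read-out.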

The test system of the next assay is HEK293. The method in brief:
as §1

A further assay has as its system HaCat. The method in brief:
as §1

A further assay concerns KB-3-1. The method in brief: as §1
Another assay relates to NIH3T3. The method in brief:
as §1

The structures appear in SMILES notation. Inconclusive results are not listed. A number with no mark means an inactive call. Calls of active or inactive are those of the source. Calls follow the shape of the dose curve; as a rule, active = well fitted inhibition curve with a large enough effect; inconclusive = small, poorly fitted or top-dose-only effect; inactive = flat fitted curve, though single readings scatter. Where a SMILES comes first, the peptide text is derived from it. The star is where a group is joined. AFC = O=c1cc(C(F)(F)F)c2ccc(N*)cc2o1
% is scaled to controls: 0 for no effect and ±100 for the full control effect; potency is read from the fitted curve at half-maximal effect.

As to `C=CC(=O)Nc1cc(Nc2nccc(-c3c[nH]c4ccccc34)n2)c(OC)cc1N(C)CCN(C)C`, the Potency in the assay with CRL-7250 is 18.4 µM (active); in the assay on HEK293 it was 5.17 µM (active); with HaCat it was 36.6 nM (active); with KB-3-1, 8.2 µM (active); in the assay on NIH3T3, 14.6 µM (active).
Consider `CC1(C)CC[C@@]2(C(=O)O[C@@H]3O[C@H](CO)[C@@H](O)[C@H](O)[C@H]3O)C(C1)C1=CCC3[C@@]4(C)CC[C@@H](O[C@@H]5O[C@H](C(=O)O)[C@@H](O[C@@H]6OC[C@@H](O)[C@H](O)[C@H]6O)[C@H](O[C@@H]6OC[C@](O)(CO)[C@H]6O)[C@H]5O)C(C)(C)C4CC[C@@]3(C)[C@]1(C)C[C@H]2O` (stereo not given in full), for which the outcome with CRL-7250 and with KB-3-1 was inactive. Also, the figures for the max response in the assay with HEK293, with HaCat and with NIH3T3 were -3.68%, 4.43% and -2.09%, respectively.
In the case of `C=C1C(OC(=O)/C(C)=C\C)[C@@]23CCC4[C@@](C)(CCC[C@@]4(C)C(=O)O)C2CC[C@H]1C3OC(C)=O` (stereo not given in full), the max response with CRL-7250 is -2.82%; in the assay on HEK293, -4.19%; with HaCat, 4.6%; with KB-3-1, 5.82%; in the assay on NIH3T3 it was 1.34%.
As to `CCCC(=O)C1CCN(c2ncnc3c2CN(C(=O)c2ccc(-c4ccccc4)cc2)CC3)CC1`, the max response was -7.29% in the assay with CRL-7250, -5.72% in the assay with HaCat, -16.8% in the assay with KB-3-1 and -13.2% in the assay with NIH3T3. For the same compound, the Potency in the assay on HEK293 was 18.4 µM (active).
As to `Cc1ccc(NC(=O)C(=O)NC2CC(C)(C)NC(C)(C)C2)cc1`, in the assay with CRL-7250, the result was inactive. Besides, the max response in the assay with HEK293 is 1.35%; in the assay on HaCat it was -22.4%; with KB-3-1, -0.25%; in the assay on NIH3T3, -7%.
As to `COC(=O)[C@@]1(c2ccc(C)cc2)C[C@H]1CN1CCC(O)(c2ccccc2)CC1`, the max response was 3.12% in the assay on CRL-7250; -9.08% with HEK293; -4.07% with HaCat; -2.51% in the assay on KB-3-1; -2.42% in the assay with NIH3T3.
As to `C=C1CCC2C(C)(C)C(O)CCC2(C)C1CCC(C)CCOC(C)=O` (stereo not given), the call with CRL-7250 was inactive. In addition, the max response was -19.2% with HEK293, -5.36% in the assay on HaCat, 3.19% in the assay on KB-3-1 and -9.96% with NIH3T3.
For `CCCCNc1ncc2c(-c3ccc(CN4CCN(C)CC4)cc3)cn(C3CCC(O)CC3)c2n1` (stereo not given), the Potency was 5.17 µM (active) with CRL-7250; 7.31 µM (active) in the assay on HEK293; 920 nM (active) in the assay with HaCat; 1.03 µM (active) in the assay on KB-3-1; 1.3 µM (active) in the assay on NIH3T3.
In the case of `CCC(CC)C(=O)Nc1sc2c(c1C#N)CCC(C(C)(C)CC)C2` (stereo not given), the call in the assay with CRL-7250 was inactive. The Potency in the assay with HEK293 is 23.1 µM (active). In addition, the results for the max response with HaCat, in the assay on KB-3-1 and in the assay with NIH3T3 were 1.75%, -9.22% and 3.55%, respectively.
With `CC1=C2C[C@H]3O[C@@]3(C)CCC3O[C@@]3(C)C[C@@]2(O)OC1=O` (stereo not given in full), the result in the assay with CRL-7250 and in the assay with KB-3-1 was inactive. Moreover, the max response in the assay with HEK293 is -4.05%; with HaCat it was -4.97%; in the assay on NIH3T3 it was 2.41%.
`CC[C@H](C)[C@H](NC(=O)[C@H]([C@@H](C)CC)N(C)C(C)=O)C(=O)N[C@H](C(=O)N[C@@H](CC(C)C)C(=O)[C@@]1(C)CO1)[C@@H](C)O`: the Potency with CRL-7250 was 0.0291 µM (active); in the assay on HEK293 it was 0.0092 µM (active); with HaCat, 36.6 nM (active); in the assay on KB-3-1 it was 0.0326 µM (active); with NIH3T3, 0.058 µM (active).
Regarding `COc1cccc(Nc2ncnn3ccc(CN4CC[C@@H](N)[C@H](O)C4)c23)c1`, the Potency with CRL-7250 was 8.2 µM (active); in the assay with HEK293, 13 µM (active); in the assay with HaCat it was 5.8 nM (active); with NIH3T3, 0.517 µM (active). Also, the max response in the assay with KB-3-1 is -14.7%.
Consider `CC(C)[C@@H]1C(=O)N(S(C)(=O)=O)[C@@H]2CCN(C(=O)/C=C/CN3CCCCC3)[C@H]21`, for which, in the assay with CRL-7250, the compound was called inactive. In addition, the max response in the assay on HEK293 was -1.35%; with HaCat it was -0.855%; in the assay on KB-3-1, 5.42%; in the assay on NIH3T3, 1.85%.
`CCC(COC)n1nnc2c(Nc3ccc(OC)cc3C)nc(C)cc21` (stereo not given): the compound was called inactive in the assay with CRL-7250. For the same compound, the max response was -7.21% with HEK293, -0.414% with HaCat, 6.85% in the assay with KB-3-1 and 2.01% in the assay on NIH3T3.
For the compound `COc1ccc(CNC(=O)c2sc3nc(C)cc(C)c3c2N)cc1`, the max response with CRL-7250 is -0.266%; in the assay on HEK293, -0.378%; in the assay on HaCat, -25%; with KB-3-1, -4.88%; in the assay on NIH3T3 it was -5.95%.
As to `CC1(C)C2CC=C(COC3OC(COC4OCC(O)(CO)C4O)C(O)C(O)C3O)C1C2` (stereo not given), the compound was called inactive in the assay with CRL-7250. The max response with HEK293 was -3.04%; in the assay on HaCat, 3.64%; with KB-3-1 it was 4.52%; with NIH3T3, 3.88%.
Regarding `C[C@@H]1O[C@@H](O[C@H]2[C@H](O)[C@@H](O)[C@H](OC3CCC4(C)C5CCC(C)(C(CO)OC6OC(CO)C(O)C(O)C6O)CC5=CCC4C3(C)C)O[C@@H]2CO)[C@H](O)[C@H](O)[C@H]1O` (stereo not given in full), the max response with CRL-7250 is 2.65%; in the assay with HEK293, 4.31%; in the assay on HaCat it was -0.0812%; in the assay on KB-3-1, 0.989%; with NIH3T3, 3.8%.
For `CC(=O)N[C@@H](Cc1c[nH]c2ccccc12)C(=O)N[C@@H](CCC(=O)O)C(=O)N[C@@H](Cc1cnc[nH]1)C(=O)N[C@@H](CC(=O)O)C(=O)Nc1ccc2c(C(F)(F)F)cc(=O)oc2c1` (Ac-WEHD-{AFC}), the compound was called inactive with CRL-7250 and with KB-3-1. Moreover, the results for the max response in the assay with HEK293, in the assay with HaCat and in the assay on NIH3T3 were -1.72%, -11.3% and 0.286%, respectively.
In the case of `Cc1ccc(F)cc1C(=O)Nc1ccc(C(=O)N2Cc3cccn3Cc3ccccc32)c(Cl)c1`, the max response with CRL-7250 is -11.2%; in the assay on HaCat it was -26.5%; in the assay on KB-3-1, -16%; in the assay on NIH3T3, -21.1%. Further, in the assay on HEK293, the Potency was 9.2 µM (active).
Turning to `CC12CCC3c4ccc(OC5OC(C(=O)O)C(O)C(O)C5O)cc4CCC3C1CCC2O` (stereo not given), the call in the assay on CRL-7250 and with KB-3-1 was inactive. In addition, the results for the max response in the assay with HEK293, in the assay with HaCat and in the assay with NIH3T3 were 3.31%, 0.389% and 3.14%, respectively.
